# Substitutions are numbered along the chain they refer to.
# How the values were obtained:
# Assay in all cases: yeast three-hybrid, YBZ-1, SC-Leu-His + 0.5 mM 3-AT, 4 days
# Conditions in all cases: tags: N-Gal4 AD-HA kept; label: inside an RPR1-promoter hybrid RNA with tandem MS2 sites; ssRNA
# [1] = molecular target: PUM1 PUF domain R7-RYP (Homo sapiens, UniProt Q14671 828-1176, S1079R;N1080Y;E1083P)
# In short: (§1)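 The interaction score is the log change in variant frequency from input to selection. Scores were computed in log2 with a pseudocount of 1 for absent variants, using Illumina sequencing of PCR-amplified repeat regions. The input came from four days on SC-Leu and the selection from four days on SC-Leu-His + 0.5 mM 3-AT. The cells were strain YBZ-1 (LexA–MS2 coat fusion, HIS3 reporter) co-expressing Pumilio-1 PUF domain libraries and matching RNA elements from a centromeric plasmid.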
# [2] = molecular target: PUM1 PUF domain R1-NYS (Homo sapiens, UniProt Q14671 828-1176, S863N;R864Y;Q867S)
# In short: as §1
# [3] = molecular target: PUM1 PUF domain R1-YFR (Homo sapiens, UniProt Q14671 828-1176, S863Y;R864F;Q867R)
# In short: as §1
# [4] = molecular target: PUM1 PUF domain R1-CCK (Homo sapiens, UniProt Q14671 828-1176, S863C;R864C;Q867K)
# In short: as §1
# [5] = molecular target: PUM1 PUF domain R3-CRA (Homo sapiens, UniProt Q14671 828-1176, Q939A)
# In short: as §1
# [6] = molecular target: PUM1 PUF domain R3-SIR (Homo sapiens, UniProt Q14671 828-1176, C935S;R936I;Q939R)
# In short: as §1
# [7] = molecular target: T1, PUM1 PUF domain R6-CWI (Homo sapiens, UniProt Q14671 828-1176, N1043C;Y1044W;Q1047I)
# T1 sequence: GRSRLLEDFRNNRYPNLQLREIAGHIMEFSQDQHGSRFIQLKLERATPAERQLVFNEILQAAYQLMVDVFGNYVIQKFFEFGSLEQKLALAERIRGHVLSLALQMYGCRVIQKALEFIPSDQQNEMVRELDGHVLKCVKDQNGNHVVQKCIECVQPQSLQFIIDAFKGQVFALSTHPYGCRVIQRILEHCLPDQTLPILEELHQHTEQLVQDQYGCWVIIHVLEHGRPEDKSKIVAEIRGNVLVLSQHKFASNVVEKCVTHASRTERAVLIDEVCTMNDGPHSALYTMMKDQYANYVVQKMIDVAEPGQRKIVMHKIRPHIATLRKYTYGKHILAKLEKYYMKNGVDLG
# In short: as §1
# [8] = molecular target: PUM1 PUF domain R5-YNG (Homo sapiens, UniProt Q14671 828-1176, C1007Y;R1008N;Q1011G)
# In short: as §1
# [9] = molecular target: PUM1 PUF domain R5-TYF (Homo sapiens, UniProt Q14671 828-1176, C1007T;R1008Y;Q1011F)
# In short: as §1
# [10] = molecular target: PUM1 PUF domain R8-IRR (Homo sapiens, UniProt Q14671 828-1176, N1122I;Y1123R;Q1126R)
# In short: as §1
# [11] = molecular target: PUM1 PUF domain R4-PHT (Homo sapiens, UniProt Q14671 828-1176, N971P;Q975T)
# In short: as §1
# [12] = molecular target: T2, PUM1 PUF domain R6-CFM (Homo sapiens, UniProt Q14671 828-1176, N1043C;Y1044F;Q1047M)
# T2 sequence: T1 sequence with W217F, I220M
# In short: as §1
# [13] = molecular target: PUM1 PUF domain R3-LYM (Homo sapiens, UniProt Q14671 828-1176, C935L;R936Y;Q939M)
# In short: as §1
# [14] = molecular target: PUM1 PUF domain R8-RHK (Homo sapiens, UniProt Q14671 828-1176, N1122R;Y1123H;Q1126K)
# In short: as §1
# [15] = molecular target: PUM1 PUF domain R5-TRS (Homo sapiens, UniProt Q14671 828-1176, C1007T;Q1011S)
# In short: as §1
# [16] = molecular target: PUM1 PUF domain R3-VFW (Homo sapiens, UniProt Q14671 828-1176, C935V;R936F;Q939W)
# In short: as §1
# [17] = molecular target: PUM1 PUF domain R3-RTK (Homo sapiens, UniProt Q14671 828-1176, C935R;R936T;Q939K)
# In short: as §1
# [18] = molecular target: PUM1 PUF domain R5-RKD (Homo sapiens, UniProt Q14671 828-1176, C1007R;R1008K;Q1011D)
# In short: as §1
# [19] = molecular target: PUM1 PUF domain R8-KFS (Homo sapiens, UniProt Q14671 828-1176, N1122K;Y1123F;Q1126S)
# In short: as §1
# [20] = molecular target: PUM1 PUF domain R5-PLK (Homo sapiens, UniProt Q14671 828-1176, C1007P;R1008L;Q1011K)
# In short: as §1
sequence,measurement,setting,value
GGCUAGAACUAGUGGAUCCCCCGGCGCCCGGCGGCUCGAGCCCGGGUAAGUCUAAAUAGUCUGCAUGCCGCCGGGCGCCAUGCCUGCAGGUCGACUCUAGAAAACAUG,binding signal,[1],5.27 log2 enrichment (interaction score)
GGCUAGAACUAGUGGAUCCCCCGGCGCCCGGCGGCUCGAGCCCGGGUAAGUGUAAAUUGUCUGCAUGCCGCCGGGCGCCAUGCCUGCAGGUCGACUCUAGAAAACAUG,binding signal,[2],3.41 log2 enrichment (interaction score)
same,binding signal,[3],6.74 log2 enrichment (interaction score)
same,binding signal,[4],2.6 log2 enrichment (interaction score)
GGCUAGAACUAGUGGAUCCCCCGGCGCCCGGCGGCUCGAGCCCGGGUAAGUGUAAGUAGUCUGCAUGCCGCCGGGCGCCAUGCCUGCAGGUCGACUCUAGAAAACAUG,binding signal,[5],1.42 log2 enrichment (interaction score)
same,binding signal,[6],2.77 log2 enrichment (interaction score)
GGCUAGAACUAGUGGAUCCCCCGGCGCCCGGCGGCUCGAGCCCGGGUAAGUGUAAAUAGUCUGCAUGCCGCCGGGCGCCAUGCCUGCAGGUCGACUCUAGAAAACAUG,binding signal,[2],2.51 log2 enrichment (interaction score)
same,binding signal,[7],4.75 log2 enrichment (interaction score)
same,binding signal,[8],2.79 log2 enrichment (interaction score)
same,binding signal,[9],2.88 log2 enrichment (interaction score)
same,binding signal,[5],2.9 log2 enrichment (interaction score)
same,binding signal,[10],1.39 log2 enrichment (interaction score)
same,binding signal,[11],6.07 log2 enrichment (interaction score)
same,binding signal,[12],3.02 log2 enrichment (interaction score)
same,binding signal,[13],4.11 log2 enrichment (interaction score)
same,binding signal,[14],2.95 log2 enrichment (interaction score)
same,binding signal,[15],2.85 log2 enrichment (interaction score)
same,binding signal,[16],4.87 log2 enrichment (interaction score)
GGCUAGAACUAGUGGAUCCCCCGGCGCCCGGCGGCUCGAGCCCGGGUAAGGGUAAAUAGUCUGCAUGCCGCCGGGCGCCAUGCCUGCAGGUCGACUCUAGAAAACAUG,binding signal,[14],3.54 log2 enrichment (interaction score)
GGCUAGAACUAGUGGAUCCCCCGGCGCCCGGCGGCUCGAGCCCGGGUAAGUGUAAUUAGUCUGCAUGCCGCCGGGCGCCAUGCCUGCAGGUCGACUCUAGAAAACAUG,binding signal,[6],1.21 log2 enrichment (interaction score)
same,binding signal,[16],5.01 log2 enrichment (interaction score)
same,binding signal,[17],4.87 log2 enrichment (interaction score)
GGCUAGAACUAGUGGAUCCCCCGGCGCCCGGCGGCUCGAGCCCGGGUAAGUGUGAAUAGUCUGCAUGCCGCCGGGCGCCAUGCCUGCAGGUCGACUCUAGAAAACAUG,binding signal,[15],2.97 log2 enrichment (interaction score)
GGCUAGAACUAGUGGAUCCCCCGGCGCCCGGCGGCUCGAGCCCGGGUAAGUGUAAAUGGUCUGCAUGCCGCCGGGCGCCAUGCCUGCAGGUCGACUCUAGAAAACAUG,binding signal,[3],2.6 log2 enrichment (interaction score)
GGCUAGAACUAGUGGAUCCCCCGGCGCCCGGCGGCUCGAGCCCGGGUAAGUGUCAAUAGUCUGCAUGCCGCCGGGCGCCAUGCCUGCAGGUCGACUCUAGAAAACAUG,binding signal,[18],4.06 log2 enrichment (interaction score)
GGCUAGAACUAGUGGAUCCCCCGGCGCCCGGCGGCUCGAGCCCGGGUAAGCGUAAAUAGUCUGCAUGCCGCCGGGCGCCAUGCCUGCAGGUCGACUCUAGAAAACAUG,binding signal,[10],2.44 log2 enrichment (interaction score)
same,binding signal,[19],3.24 log2 enrichment (interaction score)
same,binding signal,[14],3.29 log2 enrichment (interaction score)
GGCUAGAACUAGUGGAUCCCCCGGCGCCCGGCGGCUCGAGCCCGGGUAAGUGUUAAUAGUCUGCAUGCCGCCGGGCGCCAUGCCUGCAGGUCGACUCUAGAAAACAUG,binding signal,[9],1.26 log2 enrichment (interaction score)
same,binding signal,[20],2.84 log2 enrichment (interaction score)
same,binding signal,[15],3.03 log2 enrichment (interaction score)
GGCUAGAACUAGUGGAUCCCCCGGCGCCCGGCGGCUCGAGCCCGGGUAAGUGUACAUAGUCUGCAUGCCGCCGGGCGCCAUGCCUGCAGGUCGACUCUAGAAAACAUG,binding signal,[11],2.45 log2 enrichment (interaction score)
